Screening data (PubChem)
This is a sample that favours compounds with a hit; in the whole collection about 1.8% have one here.
AI-2 QS mod: Vibrio harveyi AI-2 quorum sensing modulation; Vibrio harveyi JMH597 AI-2 luminescence/OD600 ratio, 9 h; active compounds read low; strain lacks LuxN and CqsS sensors; 0 = neutral-control median; activity change, % at 7.5 µM; hit rate 0.4% among 300,000; AID 2094; in the data active = activity change below about -75%, passing the limit was not always enough;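 note: luminescence divided by OD600 gain over 9 h not by final OD600 alone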
aDG glyco up: increases alpha dystroglycan glycosylation; hit rate 0.22% among 360,000; activation, % at 10 µM; AID 624168; Pro5-aDG cells, alpha-DG glycosylation AlphaScreen (IIH6); 0% Pro5, 100% B10-LARGE cell signal;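 active = activation of at least 8% versus controls, or a plate z-score of at least 8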;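 note: Pro5 are CHO cells carrying HIG-tagged alpha-DG that lacks glycosylation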
A1 inh: inhibitors of the anti-apoptotic protein A1, read as caspase activation; caspase activation, % (test concentration not listed); MEF A1-2A-BIM cells, Caspase-Glo 3/7 luminescence, 3 h; percent of clofoctol response, vehicle zero; hit rate 0.066% among 330,000; AID 2462;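 active = over half of replicate activation scores above 10%, or exactly half above 10 with the replicate mean above 10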
ARNT TACC3 PPI: disruptors of human ARNT/TACC3 interaction. Q9Y6A5. AlphaScreen His-ARNT PAS-B/GST-TACC3 binding, luminescence; TACC3 fragment carries E629A point mutation. inhibition, % at 9.99 µM. hit rate 0.66% among 390,000. AID 623870;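 active = mean inhibition of replicates at least 50% and at least half of replicates each reaching 50%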;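 note: 0% = complete ARNT plus TACC3 wells and 100% = ARNT alone without TACC3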
Mot1-301 SUMO: blocks SUMOylation pathway, rescuing yeast Mot1-301 growth; growth rescue, % at 18.8 µM; hit rate 1% among 320,000; S. cerevisiae Mot1-301 growth rescue, ATP luminescence, 38.5C; percent above DMSO median, 100 means doubled;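 active = every valid replicate shows activation above 250% relative to neutral control wells; inactive = the rest, any valid replicate at or below 250%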;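 note: OY570 slx delta 5 strain wells were the positive control but not used for scaling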
Mot1 SUMO dose: SUMO pathway inhibitors in yeast Mot1-301 growth; shares compounds with Mot1-301 SUMO; S. cerevisiae Mot1-301 galactose growth, ATP luminescence, 24 h; -100 = growth of slx-deleted rescue strain; growth activity, percent, % at 42 µM; 2,300 tested, under 10 active;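 active = Signal drops as the depositor expects, and the fitted half-maximal dose is no more than ten times the top valid tested dose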;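 note: more negative values mean stronger growth rescue toward the control strain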
The depositor's hits bear a star; [ ] = dose if it differs, or a comment.

`CCN1C(=NCC(C)C)N[C@@H](c2cccc(C(F)(F)F)c2)C(C(=O)OC)=C1C` gave AI-2 QS mod 21, aDG glyco up 0, A1 inh 0, ARNT TACC3 PPI 0, Mot1-301 SUMO 779* and Mot1 SUMO dose 0.
CCOc1ccc(N(CC(=O)NC2CCCCC2)C(=O)CNC(=O)c2ccco2)cc1 was read as AI-2 QS mod 14, aDG glyco up 0, A1 inh -1, ARNT TACC3 PPI -7 and Mot1-301 SUMO 6.
CCOc1ccc2[nH]c3c(NCCN(C)C)ncnc3c2c1 was read as AI-2 QS mod 1, aDG glyco up 0, A1 inh 0, ARNT TACC3 PPI 13 and Mot1-301 SUMO 13.
NC(=S)NN=Cc1nccc2c(N)cccc12 was read as aDG glyco up 1.
`CC(=O)Nc1ccc(Nc2ccc(S(=O)(=O)C(F)(F)F)cc2[N+](=O)[O-])cc1` gave AI-2 QS mod 4, aDG glyco up 0, A1 inh 1, ARNT TACC3 PPI 10 and Mot1-301 SUMO 51.
Screening Cc1noc(C)c1NC(=O)Nc1ccc2c(c1)C(=O)N([C@@H](C)CO)C[C@H](C)[C@@H](CN(C)Cc1ccc3c(c1)OCO3)OCCCC[C@@H](C)O2 returned ARNT TACC3 PPI -3.
Screening COc1ccc(-c2nc(C#N)c(N3CCCCCC3)o2)cc1 returned AI-2 QS mod 12, aDG glyco up 0, A1 inh 0, ARNT TACC3 PPI 27 and Mot1-301 SUMO -12.
Screening CCCc1nc(NCCO)c(C#N)c2c1CCCC2 returned AI-2 QS mod 13, aDG glyco up 0, A1 inh 1 and Mot1-301 SUMO 313.
`O=C(Nc1cccc(N=Cc2cc(Cl)cc(Br)c2O)c1)c1ccco1` gave AI-2 QS mod 10, aDG glyco up 0, A1 inh -2, ARNT TACC3 PPI -4 and Mot1-301 SUMO 243.
Screening Cc1nn(C)cc1S(=O)(=O)Nc1ncccn1 returned AI-2 QS mod 22, aDG glyco up 0, A1 inh 0, ARNT TACC3 PPI 0, Mot1-301 SUMO 598* and Mot1 SUMO dose 0.
`O=C(NC(=S)Nc1ccc(S(=O)(=O)Nc2nccs2)cc1)c1ccccc1` gave AI-2 QS mod 11, aDG glyco up 0, A1 inh 0, ARNT TACC3 PPI -4 and Mot1-301 SUMO -23.
C[C@H]1CN([C@@H](C)CO)C(=O)c2cccc(NC(=O)c3ccc(-c4nccs4)cc3)c2O[C@@H]1CN(C)C(=O)Nc1ccccc1 was read as ARNT TACC3 PPI -4.
For CN(c1ccccc1)c1ccc(/C=C/[N+](=O)[O-])cc1 the results were AI-2 QS mod inconclusive, aDG glyco up -1, A1 inh 4, ARNT TACC3 PPI 0, Mot1-301 SUMO 804* and Mot1 SUMO dose -3.
`Cc1sc2nc(-c3ccncc3)[nH]c(=O)c2c1-c1ccccc1` gave AI-2 QS mod 2, A1 inh -1 and Mot1-301 SUMO 0.
For O=C(CCC(=O)OCCCC(F)(F)C(F)(F)F)Nc1ccccc1 the results were AI-2 QS mod 13, aDG glyco up 0, A1 inh 1, ARNT TACC3 PPI 1 and Mot1-301 SUMO 1.
Screening O=C(COc1cccnc1[N+](=O)[O-])Nc1ccc2c(c1)CCC2 returned AI-2 QS mod 12, aDG glyco up 0, A1 inh 0, ARNT TACC3 PPI 32, Mot1-301 SUMO 811* and Mot1 SUMO dose 0[21 µM].
For CCCCCCn1c(N2CCCC2)nc2c1c(=O)[nH]c(=O)n2C the results were AI-2 QS mod 6, aDG glyco up 0, A1 inh 2, ARNT TACC3 PPI 3 and Mot1-301 SUMO -14.
Screening CN(C)CCN(Cc1ccc(Cl)cc1)c1ccccn1 returned AI-2 QS mod 0, aDG glyco up 0, A1 inh -1, ARNT TACC3 PPI -3, Mot1-301 SUMO 558* and Mot1 SUMO dose -1.
For CC1=C(C(=O)O)N2C(=O)C(NC(=O)c3ccccc3Cl)C2SC1 (stereo not given) the results were AI-2 QS mod 1, aDG glyco up 0, A1 inh 1, ARNT TACC3 PPI -3 and Mot1-301 SUMO 0.
For O=C1OCc2cc(NS(=O)(=O)c3cccs3)ccc21 the results were AI-2 QS mod 22, aDG glyco up 0, A1 inh 0, ARNT TACC3 PPI 0, Mot1-301 SUMO 411* and Mot1 SUMO dose 0.
For O=C(c1cc(-c2ccc(Cl)cc2)n(-c2ccc(Cl)cc2)n1)N1CCOCC1 the results were AI-2 QS mod 13, aDG glyco up 1, A1 inh 0, ARNT TACC3 PPI 2, Mot1-301 SUMO 399* and Mot1 SUMO dose 0.
CCc1ccc([C@@H]2CC=C(C(=O)O)[C@H](c3ccc(C)cc3)N2S(=O)(=O)c2ccc(C)cc2)cc1 was read as aDG glyco up 0 and ARNT TACC3 PPI 16.
For O=C(O)c1ccc(CNC(=O)c2ccccc2NC(=O)c2ccc([N+](=O)[O-])cc2)cc1 the results were AI-2 QS mod 2, aDG glyco up 0, A1 inh -1, ARNT TACC3 PPI -1, Mot1-301 SUMO 713* and Mot1 SUMO dose 0.
`Cc1nc(CC(=O)N/N=C/c2ccc(OCC(=O)O)cc2)cs1` gave AI-2 QS mod 2, aDG glyco up 0, A1 inh 1, ARNT TACC3 PPI -34, Mot1-301 SUMO 571* and Mot1 SUMO dose 0.
Screening CCCOc1ccc([N+](=O)[O-])c(N)c1 returned AI-2 QS mod -46, aDG glyco up 0, A1 inh 0, ARNT TACC3 PPI 3, Mot1-301 SUMO 788* and Mot1 SUMO dose 0.
`CS(=O)(=O)N1CCCC(C(=O)Nc2ccc(F)cc2F)C1` (stereo not given) gave AI-2 QS mod -4, aDG glyco up 0, A1 inh 0, ARNT TACC3 PPI -9, Mot1-301 SUMO active and Mot1 SUMO dose 1.
For N#Cc1cc(Cl)c(N2CCOCC2)cc1C#N the results were AI-2 QS mod 8, aDG glyco up 0, A1 inh -2, ARNT TACC3 PPI -2 and Mot1-301 SUMO 157.
Screening COc1ccc2cc(C(=O)Nc3ccc(Cl)cc3)sc(=O)c2c1OC returned AI-2 QS mod 20, aDG glyco up 0, A1 inh 0, ARNT TACC3 PPI -4, Mot1-301 SUMO 752* and Mot1 SUMO dose 0.
For Cc1ccc(S(=O)(=O)N2CCCCC2)cc1NC(=O)COC(=O)CN1C(=O)NC2(CC(C)CC(C)(C)C2)C1=O (stereo not given) the results were aDG glyco up 0 and ARNT TACC3 PPI -1.
Screening Cc1ccc(C(=O)NCCCNC(=O)c2ccc(C)nc2)cc1 returned AI-2 QS mod 21, aDG glyco up 0, A1 inh 0, ARNT TACC3 PPI -4, Mot1-301 SUMO 424* and Mot1 SUMO dose 0.
`CC1=Nc2ccccc2/C1=C\c1nc(-c2ccccc2)oc1O` gave AI-2 QS mod 5, aDG glyco up 0, A1 inh 1, ARNT TACC3 PPI 0, Mot1-301 SUMO 623* and Mot1 SUMO dose -1.
